Bioassay records deposited in PubChem BioAssay by National Center for Advancing Translational Sciences (NCATS).
USP1 inh – Inhibitors of USP1/UAF1: Primary Screen; hit rate 0.23% among 390,000; recombinant USP1/UAF1, Ub-Rhodamine cleavage fluorescence; Potency, µM (doses to about 57.1 µM), inactives show top-dose activity change, negative = inhibition, actives largely listed as inhibitors; AID 743255, 2014; Ubiquitin carboxyl-terminal hydrolase 1 (Homo sapiens), O94782; note: potency is the fitted concentration of half-maximal effect; nearly all actives have a fitted effect of over 60% in size
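USP1/UAF1 complex (1 nM) preincubated 15 min at room temperature with compound, then Ub-Rho substrate (150 nM final) added. Kinetic fluorescence at 480/540 nm over 6 reads at 60 s intervals; 50 mM HEPES pH 7.8, 0.5 mM EDTA, 0.1 mg/ml BSA, 1 mM TCEP, 0.01% Tween-20.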
WRN helicase inh – qHTS for Inhibitors of WRN Helicase; WRN helicase unwinding, fluorescent forked duplex, kinetic; Bifunctional 3'-5' exonuclease/ATP-dependent helicase WRN (Homo sapiens), Q14191; AID 651768, 2012; Potency, µM (doses to about 114 µM), for the others: at the top dose activity change, negative = inhibition, hits mostly inhibitors; hit rate 0.46% among 360,000; note: potency is the fitted concentration of half-maximal effect; nearly all actives have a fitted effect of over 55% in size
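WRN at 20 nM final preincubated with compound 15 min at room temperature; reaction started with 100 nM fluorophore/quencher forked duplex oligonucleotide and 2 mM ATP final. Unwinding followed kinetically by red fluorescence (ex 525, em 598 nm).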
PI5P4Ka inh – qHTS for Inhibitors of phosphatidylinositol 5-phosphate 4-kinase (PI5P4K). PI5P4Kalpha enzyme, ADP-Glo luminescence, 60 min; hits give low values. max response, %. hit rate 1.2% among 330,000. AID 652105, 2013; active = max response of -50% or lower; inconclusive = between -30% and -50%; inactive = -30% or higher; note: value at the top dose of about 77 µM
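PI5P4Kalpha ADP-Glo assay; 5 microM ATP final; 60 min RT reaction; HEPES pH 7.4/EGTA/CHAPS, 5% DMSO; controls lacking substrate or enzyme; luminescent end-point.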
PLK1 PBD inh – qHTS for Inhibitors of PLK1-PDB (polo-like kinase 1 - polo-box domain): Primary Screen. Plk1 PBD binding of FITC phosphopeptide, fluorescence polarization. Potency, µM, for the others: max response, negative = inhibition, usual class: inhibitors. AID 720504, 2013. hit rate 2.8% among 360,000; note: potency is the fitted concentration of half-maximal effect; series mostly up to about 57 µM; nearly all actives have a fitted effect of over 65% in size
USP2a block – qHTS Assay for Inhibitors of Ubiquitin-specific Protease USP2a Using CHOP2 as the Reporter; Ubiquitin carboxyl-terminal hydrolase 2 (Homo sapiens), O75604; USP2 core, Ub-CHOP2 coupled fluorogenic reporter, 485/531; Potency, µM (highest dose often 38.3 µM), for inactives: at the top dose activity change, negative = inhibition, usual class: inhibitors; hit rate 0.01% among 330,000;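 note: potency is the fitted concentration of half-maximal effect; plate controls were DMSO wells for no effect and full inhibition by NEM control for full effect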
Target sequence (O75604 whole entry, looked up): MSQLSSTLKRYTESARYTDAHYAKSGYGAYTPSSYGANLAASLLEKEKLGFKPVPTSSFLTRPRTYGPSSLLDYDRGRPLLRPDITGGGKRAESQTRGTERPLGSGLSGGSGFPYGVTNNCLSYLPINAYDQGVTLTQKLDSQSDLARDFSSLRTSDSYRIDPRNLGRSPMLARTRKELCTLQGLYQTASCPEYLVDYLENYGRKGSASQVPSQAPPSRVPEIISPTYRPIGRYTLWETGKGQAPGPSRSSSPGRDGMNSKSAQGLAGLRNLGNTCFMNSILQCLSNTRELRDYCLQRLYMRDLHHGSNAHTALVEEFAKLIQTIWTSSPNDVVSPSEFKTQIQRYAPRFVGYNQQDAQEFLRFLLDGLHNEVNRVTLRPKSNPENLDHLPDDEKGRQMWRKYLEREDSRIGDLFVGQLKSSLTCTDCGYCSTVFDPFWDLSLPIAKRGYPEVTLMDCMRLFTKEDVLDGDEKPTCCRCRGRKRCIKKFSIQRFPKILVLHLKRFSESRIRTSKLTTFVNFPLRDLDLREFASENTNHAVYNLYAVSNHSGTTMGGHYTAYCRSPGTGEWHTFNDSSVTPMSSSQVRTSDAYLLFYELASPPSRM
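Deubiquitinase activity read as fluorescence (485/531 nm) after Ub-CHOP2 cleavage activates the enterokinase reporter on its substrate; USP2 core 10nM, Ub-CHOP2 and substrate 25nM each, 30min compound preincubation then 60min RT; data normalized to NEM, curves fitted.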
Numbers without * were called inactive; ? = inconclusive; · = no result given; [ ] = remark or other dose. Compounds with a hit are over-represented: about 3.3% of the library has one in this group of screens. Unless noted, calls come from the whole dose curve; as a rule, active = well fitted curve in the direction sought with a large enough effect; inconclusive = small, poorly fitted or top-dose-only effect, or another doubt; inactive = no such curve, though single readings can be large; an effect the other way counts as inactive or inconclusive. Unless noted, % is set by controls: 0 for no effect and ±100 for the full control effect.

SMILES | USP1 inh | WRN helicase inh | PI5P4Ka inh | PLK1 PBD inh | USP2a block
Cn1cccc1/C=C1/SC(=S)N(CC(=O)O)C1=O | ? | -5% | 5 | 39% | 25%
CN(O)/C=C/C(=O)c1ccc(Br)cc1 | -26% | -28% | ? | 27µM* | 8%
CCOC(=O)CSc1nc(N)cc(=O)[nH]1 | -17% | 12% | 2 | -9% | 0%
O=c1c(O)c(-c2cccs2)oc2ccc(Cl)cc12 | 25µM* | -6% | -15 | -13% | ?
O=c1cccccc1NCc1ccccc1 | -13% | 8% | -6 | -9% | 0%
O=S1(=O)CCOC[C@H](CC2CCCCC2)N1Cc1ccccc1 | -22% | -10% | 12 | 0% | 3%
CCOC(=O)c1c(C)[nH]c(CCC(=O)Nc2ccccc2C(=O)OC)c1C | -11% | · | · | · | ·
Nc1nc(-c2ccc(NC(=O)c3ccco3)cc2)cs1 | -21% | -12% | -19 | -20% | 5%
Cc1ccc(O)c(C=Nc2cc(C)ccc2O)c1 | 3% | 3% | -7 | -9% | 3%
Clc1ccc2c(N/N=C/c3cccc(Br)c3)ccnc2c1 | -13% | -17% | -69* | -8% | 2%
COc1nc2ccccc2nc1CCC(=O)O | -3% | -8% | -3 | 30µM* | 2%
CC(C)c1nn2c(=O)cc(COC(=O)c3ccccc3NC(=O)C3CCCCC3)nc2s1 | -19% | · | · | · | ·
CCCOc1ccc(C2=CSC3=NCCN23)cc1[N+](=O)[O-] | -26% | 21% | -14 | 30µM* | 4%
Cc1ccccc1NC(=O)CSc1nc(-c2ccccc2)cn1-c1ccccc1F | -13% | · | · | · | ·
O=C(CN1C(=O)CSC1=O)Nc1ccc(F)c(F)c1F | -21% | 5% | -16 | 24µM* | 1%
Cc1ccc(CCNC(=O)Cn2nc(-c3ccc(C)cc3)ccc2=O)cc1 | 4% | · | · | · | ·
Nc1ccc(Oc2ncccn2)cc1 | 7.9µM* | -6% | -22 | ? | 5%
Cc1ccc(NC2=CC(=O)C(=O)c3ccccc32)c(C)c1 | 32µM* | 1% | 4 | -9% | 0%
COc1cccc(N2CCN(C(=O)c3ccc4c(Cl)c5c(nc4c3)CCCC5)CC2)c1 | -26% | · | · | · | ·
COc1ccc(N/C=C(\[N+](=O)[O-])S(=O)(=O)c2ccccc2)cc1 | -20% | 7% | -3 | 30µM* | -2%
O=c1nc2n(-c3ccccc3F)c3ccccc3cc-2c(=O)[nH]1 | -18% | · | · | · | ·
CN(C)C(=O)c1sccc1Oc1ccc(F)cc1[N+](=O)[O-] | 8% | 8% | -20 | 24µM* | 0%
CC(=O)Nc1ccc(NC2=C/C(=N/S(=O)(=O)c3cccs3)c3ccccc3C2=O)cc1 | 16µM* | -9% | 1 | -10% | 0%
O=S(=O)(Nc1ccc(-c2ccc(N3CCCC3)nn2)cc1)c1cc(F)ccc1F | -4% | · | · | · | ·
O=C(Nc1ccccc1Br)c1c(F)cccc1Cl | 3% | -2% | -1 | -5% | -1%
COc1ccc(OC)c2sc(N(CCCN(C)C)C(=O)CCS(=O)(=O)c3ccccc3)nc12 | -2% | -25% | 6 | 7.5µM* | 0%
CCOC(=O)Cn1cc(/C=N/N2C(=O)C3C4C=CC(C4)C3C2=O)c2ccccc21 (stereo not given) | 4% | -5% | -25 | 15µM* | 0%
CCOc1ccccc1NC(=O)C(=O)N/N=C/c1ccc([N+](=O)[O-])cc1 | -17% | -4% | 4 | -14% | 4%
Cc1ccc(C)c(NC(=O)c2ccc(CN3CC(=O)N4CCCCC4C3=O)cc2)c1 (stereo not given) | -10% | · | · | · | ·
CC(=O)c1cccc(OCC(=O)Nc2cccc(C(=O)Nc3c(C)n(C)n(-c4ccccc4)c3=O)c2)c1 | -3% | -18% | -9 | 19µM* | 0%
